Source: PubChem BioAssay AID1159580 (chemical genetic matrix, 2015)
“And” between values parts separate entries of the source, which are not always exact repeats. Identical values can stand only once. About 2,000 (36%) of roughly 5,500 compounds were called active. Inconclusive results (about 18%) are left out. No stated cut-off is given here; in the data, active means normalized growth mostly below about 0.91 (no sharp cut-off); inconclusive means no clear call, values can overlap the other calls; inactive means mostly above about 0.92. This is one part of the list.

Assay: chemical genetic growth profiling, strain panel (AID 1159580);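 further: tested at 20 µM; growth read once vehicle control cultures reached saturation at 30 °C; 1 = growth at the plate median or of vehicle wells; lower values mean less growth of the strain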
Details: growth OD

Measured: normalized growth

CN(C)C(=O)Oc1cccc([N+](C)(C)C)c1
inactive: S. cerevisiae deletion strains, locus YJR075W, strain HOC1, active compounds read low 1.02 | S. cerevisiae deletion strains, locus YKL009W, strain mrt4, active compounds read low 0.969 | S. cerevisiae deletion strains, locus YKL068W, active compounds read low 0.988 | S. cerevisiae deletion strains, locus YKL085W, strain MDH1 (second series), active compounds read low 0.985 | S. cerevisiae deletion strains, locus YKL085W, strain MDH1, active compounds read low 0.985 | S. cerevisiae deletion strains, locus YKL160W, strain elf1, active compounds read low 0.996 | S. cerevisiae deletion strains, locus YKL190W, strain CNB1, active compounds read low 1 | S. cerevisiae deletion strains, locus YKR001C, strain vps1, active compounds read low 0.983 | S. cerevisiae deletion strains, locus YKR026C, strain gcn3, active compounds read low 0.984 | S. cerevisiae deletion strains, locus YKR091W, strain srl3, active compounds read low 0.995 | S. cerevisiae deletion strains, locus YLL001W, strain dnm1, active compounds read low 0.988 | S. cerevisiae deletion strains, locus YLL026W, active compounds read low 1 | S. cerevisiae deletion strains, locus YLL041C, strain sdh2, active compounds read low 1.01 | S. cerevisiae deletion strains, locus YLR027C, strain aat2, active compounds read low 0.984 | S. cerevisiae deletion strains, locus YLR039C, strain RIC1, active compounds read low 0.985 | S. cerevisiae deletion strains, locus YLR058C, strain SHM2, active compounds read low 0.996 | S. cerevisiae deletion strains, locus YLR102C, strain apc9, active compounds read low 0.995 | S. cerevisiae deletion strains, locus YLR113W, strain HOG1, active compounds read low 0.989 | S. cerevisiae deletion strains, locus YLR221C, strain rsa3, active compounds read low 0.99 | S. cerevisiae deletion strains, locus YLR258W, strain gsy2, active compounds read low 1 | S. cerevisiae deletion strains, locus YLR262C, strain YPT6 (second series), active compounds read low 1 | S. cerevisiae deletion strains, locus YLR262C, strain YPT6, active compounds read low 1.02 | S. cerevisiae deletion strains, locus YLR268W, strain sec22, active compounds read low 0.956 | S. cerevisiae deletion strains, locus YLR320W, strain mms22, active compounds read low 0.996 | S. cerevisiae deletion strains, locus YLR330W, strain CHS5, active compounds read low 0.982 | S. cerevisiae deletion strains, locus YLR342W, strain FKS1 (second series), active compounds read low 0.998 | S. cerevisiae deletion strains, locus YLR342W, strain FKS1, active compounds read low 1.01 | S. cerevisiae deletion strains, locus YLR357W, strain rsc2, active compounds read low 0.964 | S. cerevisiae deletion strains, locus YLR370C, strain arc18, active compounds read low 1 | S. cerevisiae deletion strains, locus YLR371W, strain rom2, active compounds read low 0.983 | S. cerevisiae deletion strains, locus YLR384C, strain iki3, active compounds read low 1 | S. cerevisiae deletion strains, locus YLR418C, strain cdc73, active compounds read low 0.972 | S. cerevisiae deletion strains, locus YML016C, strain PPZ1, active compounds read low 0.987 | S. cerevisiae deletion strains, locus YML032C, strain rad52, active compounds read low 0.982 | S. cerevisiae deletion strains, locus YML120C, strain ndi1, active compounds read low 0.999 | S. cerevisiae deletion strains, locus YML124C, strain tub3, active compounds read low 0.984 | S. cerevisiae deletion strains, locus YMR058W, strain fet3, active compounds read low 1.01 | S. cerevisiae deletion strains, locus YMR078C, strain ctf18, active compounds read low 0.984 | S. cerevisiae deletion strains, locus YMR125W, strain sto1, active compounds read low 0.976 | S. cerevisiae deletion strains, locus YMR129W, active compounds read low 0.997 | S. cerevisiae deletion strains, locus YMR205C, strain PFK2, active compounds read low 0.994 | S. cerevisiae deletion strains, locus YMR223W, strain ubp8, active compounds read low 0.995 | S. cerevisiae deletion strains, locus YMR231W, strain pep5, active compounds read low 0.999 | S. cerevisiae deletion strains, locus YMR263W, strain SAP30, active compounds read low 0.996 and 1.01 | S. cerevisiae deletion strains, locus YMR307W, strain GAS1, active compounds read low 0.984 and 1.02 | S. cerevisiae deletion strains, locus YNL067W, strain RPL9B, active compounds read low 1.01 | S. cerevisiae deletion strains, locus YNL071W, strain lat1, active compounds read low 1.01 | S. cerevisiae deletion strains, locus YNL153C, strain GIM3, active compounds read low 1.01 | S. cerevisiae deletion strains, locus YNL175C, strain NOP13, active compounds read low 1.01 | S. cerevisiae deletion strains, locus YNL183C, strain NPR1, active compounds read low 0.953 | S. cerevisiae deletion strains, locus YNL197C, strain WHI3, active compounds read low 1.02 | S. cerevisiae deletion strains, locus YNL209W, strain ssb2, active compounds read low 0.994 | S. cerevisiae deletion strains, locus YNL224C, strain SQS1, active compounds read low 1 | S. cerevisiae deletion strains, locus YNL233W, strain BNI4, active compounds read low 0.988 | S. cerevisiae deletion strains, locus YNL248C, strain rpa49, active compounds read low 0.99 | S. cerevisiae deletion strains, locus YNL250W, strain rad50, active compounds read low 0.978 | S. cerevisiae deletion strains, locus YNL271C, strain bni1, active compounds read low 0.983 | S. cerevisiae deletion strains, locus YNL298W, strain CLA4, active compounds read low 0.979 | S. cerevisiae deletion strains, locus YNL307C, strain MCK1, active compounds read low 0.982 | S. cerevisiae deletion strains, locus YNL322C, strain KRE1 (second series), active compounds read low 0.989 | S. cerevisiae deletion strains, locus YNR049C, strain mso1, active compounds read low 0.98 | S. cerevisiae deletion strains, locus YNR052C, strain pop2, active compounds read low 0.982 | S. cerevisiae deletion strains, locus YOL006C, strain TOP1, active compounds read low 1.03 | S. cerevisiae deletion strains, locus YOL012C, strain htz1 1.09 | S. cerevisiae deletion strains, locus YOL147C, strain pex11, active compounds read low 0.985 | S. cerevisiae deletion strains, locus YOR001W, strain rrp6, active compounds read low 0.989 | S. cerevisiae deletion strains, locus YOR061W, strain CKA2, active compounds read low 0.987 | S. cerevisiae deletion strains, locus YOR069W, strain VPS5, active compounds read low 0.986 | S. cerevisiae deletion strains, locus YOR070C, strain gyp1, active compounds read low 1 | S. cerevisiae deletion strains, locus YOR080W, strain dia2, active compounds read low 0.996 | S. cerevisiae deletion strains, locus YOR083W, strain WHI5 (second series), active compounds read low 1.01 | S. cerevisiae deletion strains, locus YOR083W, strain WHI5, active compounds read low 0.998 | S. cerevisiae deletion strains, locus YOR106W, strain vam3, active compounds read low 0.998 | S. cerevisiae deletion strains, locus YOR136W, strain idh2, active compounds read low 0.992 | S. cerevisiae deletion strains, locus YOR144C, strain elg1, active compounds read low 0.994 | S. cerevisiae deletion strains, locus YOR184W, strain ser1, active compounds read low 0.99 | S. cerevisiae deletion strains, locus YOR231W, strain MKK1, active compounds read low 1.02 | S. cerevisiae deletion strains, locus YOR265W, strain rbl2, active compounds read low 0.996 | S. cerevisiae deletion strains, locus YOR270C, strain vph1, active compounds read low 1.03 | S. cerevisiae deletion strains, locus YOR290C, strain snf2, active compounds read low 1.01 | S. cerevisiae deletion strains, locus YOR316C, strain cot1, active compounds read low 0.994 | S. cerevisiae deletion strains, locus YPL051W, strain arl3, active compounds read low 1 | S. cerevisiae deletion strains, locus YPL055C, strain LGE1, active compounds read low 1.02 | S. cerevisiae deletion strains, locus YPL078C, strain atp4, active compounds read low 0.994 | S. cerevisiae deletion strains, locus YPL106C, strain sse1, active compounds read low 0.973 | S. cerevisiae deletion strains, locus YPL240C, strain hsp82, active compounds read low 1 | S. cerevisiae deletion strains, locus YPL241C, strain CIN2, active compounds read low 1 | S. cerevisiae deletion strains, locus YPL256C, strain CLN2, active compounds read low 0.986 | S. cerevisiae deletion strains, locus YPR119W, strain clb2, active compounds read low 0.995 | S. cerevisiae deletion strains, locus YPR141C, strain kar3, active compounds read low 0.978 | S. cerevisiae deletion strains, locus YPR163C, strain tif3, active compounds read low 0.984 | S. cerevisiae deletion strains, locus YPR167C, strain met16, active compounds read low 0.984 | S. cerevisiae deletion strains, strain wtn01, active compounds read low 0.964 | S. cerevisiae strains, strain wild type, active compounds read low 1.01
